From PubChem BioAssay (NCI)
The panel holds about 83,000 compounds, 20% with a hit somewhere; the sample as a whole holds those more often.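 The endpoint reported here, percent growth, reads 100 for growth as untreated, 0 for no net growth and -100 for all cells dead.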 Values without a mark were called inactive. Calls of active or inactive are those of the source. The calls were made as follows: active = growth percent below 10; inactive = the rest.

system: DU-145 prostate; test: NCI-60 one-dose screen, 48 h (100 = growth as untreated, 0 = no growth, -100 = all killed); details: 10 µM

Question: `CN(C)CCOc1nc2ccccc2c2c1-c1ccc(Cl)cc1C2=O` was tested. Which growth did it give?
Answer: -14.2% (active)

Question: `CCOC(=O)C(CSC(c1ccccc1)(c1ccccc1)c1ccccc1)NC(=O)C(CSC(c1ccccc1)(c1ccccc1)c1ccccc1)NC(c1ccccc1)(c1ccccc1)c1ccccc1` (centres undefined) was tested. Which growth did it give?
Answer: 115%

Question: With `O=C1OCC2=C1C(c1cccc(Cl)c1)c1cc3c(cc1N2CCO)CCC3` (centres undefined) as the compound, how does the growth read?
Answer: -46.2% (active)

Question: With `O=C(Nc1ccc(Cl)cc1)N1NC(c2ccc(Cl)cc2)C=C1c1ccccc1` (centres undefined) as the compound, how does the growth read?
Answer: 102%

Question: For `S=c1[nH]ccn1-c1c(Cl)cccc1Cl`, which growth is on record?
Answer: 125%

Question: Which growth does the source give for `Cc1ccc(NC(=O)CSc2nc3ccccc3c(=O)n2CCc2ccccc2)c(C(=O)O)c1` here?
Answer: 117%

Question: For `O=S(=O)(NCCCNc1nccc(-c2c(-c3ccc(F)cc3)nc3sccn23)n1)c1ccc(F)cc1`, which growth is on record?
Answer: 44.6%

Question: Which growth does the source give for `CCn1cc(C(=O)O)c(=O)c2cnc(N3CCCC3)nc21` here?
Answer: 119%

Question: With `O=c1c2ccccc2nc(SCCN2CCCCC2)n1CCc1ccccc1` as the compound, how does the growth read?
Answer: 101%

Question: For `COc1cc2cc3c(nc2cc1OC)CCN3Cc1ccc(NC(=O)c2ccc(Cl)c(C(F)(F)F)c2)cc1`, which growth is on record?
Answer: 117%

Question: Which growth does the source give for `CN(C)C(=S)N/N=C\C=N/NC(=S)N(C)C` here?
Answer: 37.4%

Question: How did the growth turn out when `COc1cc(Cl)cc(-c2nn(-c3cccc(NC(=O)c4ccc(Cl)c(Cl)c4)c3)cc2-c2ccncc2)c1` was run?
Answer: 88.5%

Question: How did the growth turn out when `CCCCCCCCCCCCCCCC(=O)OC1[C@@H](OC(=O)CCCCCCCCCCCCCCC)[C@@H](C(=O)N[C@@H](CCCCN)C(=O)OC)O[C@H]1n1cnc2c(=O)[nH]c(NC(=O)C(C)C)nc21` (some centres undefined) was run?
Answer: 107%

Question: For `CSc1nn(-c2ccccc2)c2ncnc(Oc3ccccc3)c12`, which growth is on record?
Answer: 101%

Question: Which growth does the source give for `COc1ccc(/C=C/C(=O)Nc2ccc(-c3nc4ccc(OC)cc4s3)cc2)cc1` here?
Answer: 117%

Question: `O=C(/C=C/c1cc2ccccc2[nH]c1=O)c1ccc2c(c1)OCO2` was tested. Which growth did it give?
Answer: 102%

Question: For `COc1ccc(N2C(=O)C3c4[nH]c5ccc(OCc6ccccc6)cc5c4C4CCC(C(C)C)CC4C3C2=O)cc1` (centres undefined), which growth is on record?
Answer: 113%

Question: Which growth does the source give for `COc1cc(C(=C2O[C@@H]([C@H]3COC(C)(C)O3)[C@H]3OC(C)(C)O[C@@H]23)c2cc(OC)c(OC)c(OC)c2)cc(OC)c1OC` here?
Answer: 112%

Question: `COc1ccccc1/C=C/C(=O)c1ccccc1` was tested. Which growth did it give?
Answer: 87.6%

Question: How did the growth turn out when `COc1ccc(C2=Nc3c(C)nn(-c4ccccc4)c3NC(c3ccc(Oc4ccnc5cc(Cl)ccc45)c(OC)c3)C2)cc1` (centres undefined) was run?
Answer: 100%

Question: For `NC(=O)SCC(=O)Nc1ccc(S(N)(=O)=O)cc1`, which growth is on record?
Answer: 112%

Question: How did the growth turn out when `c1ccc([I+]c2ccccc2)cc1` was run?
Answer: 90%

Question: Which growth does the source give for `CCN1CCCC1CNC(=O)c1ncc(-c2ccc(C(F)(F)F)cc2)c(NC2CCCCCC2)n1` (centres undefined) here?
Answer: 83.2%

Question: How did the growth turn out when `Cc1ccc(N=Nc2c(N)nc(N)[nH]c2=O)cc1C` was run?
Answer: 117%

Question: Which growth does the source give for `COc1ccc(/C=C2/CN(C(=O)c3ccc(C)cc3)C/C(=C\c3ccc(OC)cc3)C2=O)cc1` here?
Answer: 93.5%

Question: Which growth does the source give for `COc1cc(-c2cc(/C=C3\C(=O)Nc4cc(Cl)ccc43)[nH]n2)cc(OC)c1OC` here?
Answer: 43.8%

Question: How did the growth turn out when `O=C(Nc1cccc(-n2cc(-c3ccncc3)c(-c3ccc(O)c(Cl)c3)n2)c1)c1ccc(N2CCOCC2)c(C(F)(F)F)c1` was run?
Answer: 62.7%

Question: `COc1ccccc1CNCCCN1C(=O)c2ccc3c4c(ccc(c24)C1=O)C(=O)N(CCCN)C3=O` was tested. Which growth did it give?
Answer: -95.6% (active)

Question: With `N=c1c2c(-c3ccccc3)c(-c3ccccc3)n(Cc3ccccc3)c2ncn1CCCO` as the compound, how does the growth read?
Answer: 34.5%

Question: For `CCCC(F)C(=O)O` (centres undefined), which growth is on record?
Answer: 117%

Question: `O=C(N/N=C\c1cc(Cl)ccc1[N+](=O)[O-])c1ccco1` was tested. Which growth did it give?
Answer: 108%

Question: How did the growth turn out when `COC(=O)c1ccc(=O)oc1` was run?
Answer: 114%

Question: Which growth does the source give for `Oc1[nH]c2ccc(Cl)cc2c1/C=c1/ccc2c(c1)N=C(c1cc(F)cc(F)c1)N=2` here?
Answer: 81.8%

Question: `CN(Cc1ccccc1)Cc1ccc([N+](=O)[O-])cc1I` was tested. Which growth did it give?
Answer: 95.6%

Question: `O=C(CCCCC(=O)Nc1ccc2c(c1)/C(=C/c1ccc[nH]1)C(=O)N2)NO` was tested. Which growth did it give?
Answer: 91.2%

Question: How did the growth turn out when `O=C1/C(=C/c2ccc(Cl)cc2)SC(=Nc2ccc(Cl)cc2)N1Cc1nc2ccccc2[nH]1` was run?
Answer: 93.7%

Question: For `O=C(C[P+](c1ccccc1)(c1ccccc1)c1ccccc1)C[P+](c1ccccc1)(c1ccccc1)c1ccccc1`, which growth is on record?
Answer: -94% (active)

Question: How did the growth turn out when `N=C(N)c1ccc(-c2ccc(-c3ccccc3)o2)nc1` was run?
Answer: 103%

Question: Which growth does the source give for `COc1cc(/C=C2\CCCC3=C2N=C2SC=NN2C3c2cc(OC)c(OC)c(OC)c2)cc(OC)c1OC` (centres undefined) here?
Answer: 8.36% (active)
